Source: PubChem BioAssay (Johns Hopkins Ion Channel Center)
Sampled rows, rich in hits. Any-hit rate of the full collection: about 1.6%.
KCNQ2 block: rat KCNQ2 potassium channel inhibitors, primary screen, cell-based, CHO-K1, FluxOR thallium flux, B-score | Potassium voltage-gated channel subfamily KQT member 2 (Rattus norvegicus), O88943 | 20 min; active compounds read low | B-score at 10 µM | 310,000 compounds, 1.1% hits;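 active means fluorescence ratio B-score at most minus 3 library SDs, with starting brightness B-score within 2 library SDs, cut at about -5.5 in these data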
KCNQ2 pot: potentiators of rat KCNQ2 potassium channel. Potassium voltage-gated channel subfamily KQT member 2 (Rattus norvegicus), O88943. B-score at 10 µM. AID 2239, 2010. CHO-K1 KCNQ2, FluxOR thallium flux fluorescence; active compounds read high. 310,000 compounds, 0.54% hits;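 active means fluorescence ratio B-score at least 3 SD of library B-scores, with initial fluorescence B-score within 3 of them, cut at about 5.3 in these data; same plate scores as AID 2156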;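 further: B-score of peak minus minimum over baseline fluorescence ratio after K+ and Tl+ stimulus; positive B-score means potentiation of KCNQ2 with more thallium influx and brighter signal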
KCNQ2 inh conf: rat KCNQ2 potassium channel inhibitors, confirmation, cell-based, thallium flux | shares compounds with KCNQ2 block | KCNQ2-expressing cells, inhibition; active compounds read low | activity change, negative = inhibition, % at 10 µM | 1,000 compounds, 57% hits | AID 493025, 2011;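 further: 0% = vehicle wells and values are ratio percent relative to vehicle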
KCNQ1 spec: human KCNQ1 channel inhibition, counter-screen for KCNQ2 inhibitor project, cell-based, FluxOR thallium flux | shares compounds with KCNQ2 block | KCNQ1-expressing cells, FluxOR thallium flux fluorescence; active compounds read low | activity change, negative = inhibition, % at 10 µM | 1,000 compounds, 15% hits | AID 493026, 2011;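 active means activity change at least 3 SD of negative controls below their mean in both duplicate wells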;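 further: CHO cells stably transfected with KCNQ1 and depolarized by potassium stimulus; peak minus minimum fluorescence over baseline after thallium addition; 0% = vehicle negative control and -100% = blank without thallium stimulus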
Target sequence (P51787 whole entry, looked up): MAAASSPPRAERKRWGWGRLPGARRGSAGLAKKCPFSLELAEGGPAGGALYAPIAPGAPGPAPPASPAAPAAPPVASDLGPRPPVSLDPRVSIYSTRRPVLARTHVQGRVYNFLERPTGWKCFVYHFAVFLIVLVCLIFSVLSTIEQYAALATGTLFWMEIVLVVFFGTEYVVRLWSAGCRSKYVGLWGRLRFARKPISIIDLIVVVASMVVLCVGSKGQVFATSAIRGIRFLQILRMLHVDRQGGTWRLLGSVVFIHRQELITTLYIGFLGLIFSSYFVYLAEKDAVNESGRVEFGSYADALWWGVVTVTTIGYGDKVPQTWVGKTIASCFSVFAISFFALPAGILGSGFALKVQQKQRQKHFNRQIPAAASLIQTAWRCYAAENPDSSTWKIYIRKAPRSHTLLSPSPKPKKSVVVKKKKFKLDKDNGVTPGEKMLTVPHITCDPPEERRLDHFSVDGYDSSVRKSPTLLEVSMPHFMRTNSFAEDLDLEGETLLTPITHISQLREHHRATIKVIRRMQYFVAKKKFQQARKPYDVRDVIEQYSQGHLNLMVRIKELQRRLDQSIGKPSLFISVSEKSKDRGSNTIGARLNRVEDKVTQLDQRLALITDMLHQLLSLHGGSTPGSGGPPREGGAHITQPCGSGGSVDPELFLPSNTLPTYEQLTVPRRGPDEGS
CHO parental ctr: thallium flux change in parental CHO cells, counter-screen for KCNQ2 inhibitor project; shares compounds with KCNQ2 block; active compounds read low; activity change, % at 10 µM; 1,000 compounds, 14% hits;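 further: 0% = vehicle negative controls with stimulus buffer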
KCNQ2 patch conf: rat KCNQ2 channel inhibitors, confirmation, cell-based, automated patch clamp, single concentration | AID 588531, 2011 | calls only at 10 µM | shares compounds with KCNQ2 block | KCNQ2-expressing cells, automated patch clamp current | 550 compounds, 49% hits
* hit, by the source's call; i = inactive; nt = no result given; + = active, no number. Unless noted, how the calls were made is not given here.

SMILES | KCNQ2 block | KCNQ2 pot | KCNQ2 inh conf | KCNQ1 spec | CHO parental ctr | others
O=c1[nH]c(/C=C\c2cccs2)nc(O)c1[N+](=O)[O-] | i | nt | nt | nt | nt
CC(NC(=O)COc1ccccc1-c1ccccc1)c1ccccc1 (centres undefined) | -6.9* | -6.9 | -34%* | -30%* | -24%* | KCNQ2 patch conf=+
N#Cc1c(NCCCO)nc(-c2ccco2)c2c1CCCC2 | i | 0.3 | nt | nt | nt
CCCN1C(=O)/C(=C/c2ccco2)SC1=Nc1ccc(OC)cc1 | i | nt | nt | nt | nt
Cc1onc(-c2ccccc2)c1C(=O)Nc1ccncc1 | i | 1.9 | nt | nt | nt
CCCc1ccc2oc(C(=O)NCc3nnc(C)o3)c(C)c2c1 | i | 0.03 | nt | nt | nt
CCCC1(C(=O)OC)NC(c2ccc(OC)c(OC)c2)C2C(=O)N(c3cccc(C(C)=O)c3)C(=O)C21 (centres undefined) | i | nt | nt | nt | nt
CCc1ccc(Nc2cc(C)nc3ncnn23)cc1 | i | 1.4 | nt | nt | nt
CCNc1ccc(C(=O)OC(C(=O)NC(N)=O)C(C)C)cc1[N+](=O)[O-] (centres undefined) | i | nt | nt | nt | nt
COC(=O)c1sccc1N(C)S(C)(=O)=O | i | 0.09 | nt | nt | nt
CN(Cc1ccccc1)C(=O)CN(c1ccc(F)cc1)S(=O)(=O)c1ccc2c(c1)OCCO2 | i | nt | nt | nt | nt
C=CCn1c(CSCc2ccc(C)cc2)nnc1SCC(=O)NCc1ccccc1 | -8.4* | -8.4 | -22%* | i | i | KCNQ2 patch conf=+
C/C(N)=C(/C#N)C(=O)COC(=O)CC1CCCC1 | i | nt | nt | nt | nt
CCc1cc2c(nc1CC)CCN(CC/C(C)=N/O[C@@H](C)c1cc(-c3c(C)cc(C)cc3C)no1)C2 | -10* | -10 | i | i | i
COc1ccc(C(=O)N(CCc2ccccc2)Cc2cccs2)c(OC)c1 | i | nt | nt | nt | nt
COc1ccc(OCCC(=O)OCC(=O)Nc2ccc(S(=O)(=O)N3CCOCC3)cc2)cc1 | i | 0.1 | nt | nt | nt
CC1CN(S(=O)(=O)c2cccc(C(=O)Nc3ccc(S(=O)(=O)Nc4ncccn4)cc3)c2)CC(C)O1 (centres undefined) | i | 1.3 | nt | nt | nt
Cc1csc(Nc2nc(N)c(C(=O)Nc3cc(Cl)ccc3F)o2)n1 | i | nt | nt | nt | nt
COc1cc2c(cc1OC)CN(C(=O)c1oc3ccccc3c1C)CC2 | i | nt | nt | nt | nt
CC(C)NC(C(=O)Nc1cc(Cl)cc(Cl)c1)c1ccccc1 (centres undefined) | -8.1* | -8.1 | -36%* | i | i | KCNQ2 patch conf=i
O=C(Oc1ccccc1)c1cc2ccccc2oc1=O | i | nt | nt | nt | nt
O=C(O)C(Cc1c[nH]c2ccccc12)NS(=O)(=O)c1ccc(Br)cc1 (centres undefined) | i | 1.2 | nt | nt | nt
COc1cc(OC)cc(C(=O)Nc2nc(CC(=O)NCc3ccc(F)cc3)cs2)c1 | i | nt | nt | nt | nt
O=C(COc1ccc(F)cc1)N(c1ccccn1)C1CCCCC1 | -6.8* | -6.8 | -28%* | i | i | KCNQ2 patch conf=+
CC(C)c1ccc(/C=C/C(=O)NC2CCCCC2)cc1 | i | 0.67 | nt | nt | nt
SMILES | KCNQ2 block | KCNQ2 pot | KCNQ2 inh conf | KCNQ1 spec | CHO parental ctr | others
CCn1c(COc2ccc(=O)n(-c3ccccc3)n2)nnc1SCc1ccc(C)cc1 | i | nt | nt | nt | nt
COc1ccc(-c2oc3c4c(cc(OC)c3c(=O)c2CC=C(C)C)OC(C)(C)C=C4)c(OC)c1 | -9* | -9 | i | i | i
O=C(COc1ccc(Cl)cc1)N(Cc1ccccc1)c1ccccn1 | -9.1* | -9.1 | i | i | i
O=C(CSC1=NCCN1)NC(c1ccccc1)c1ccccc1 | -9.7* | -9.7 | i | i | i
CCN1C(=O)[C@@H]2[C@@H](c3ccc(-c4ccc(C(C)=O)cc4)cc3)N3CCCC[C@@]3(C(=O)OC)[C@@H]2C1=O | i | nt | nt | nt | nt
Cc1nn(-c2ccccc2)c(C)c1N | i | 1.1 | nt | nt | nt
O=C(C(Cc1ccccc1)n1cccc1)N1CCN(Cc2ccccc2)CC1 (centres undefined) | i | nt | nt | nt | nt
Cc1cccc(N2CCN(C(=O)C34CC5CC(CC(C5)C3)C4)CC2)c1C | -7.3* | -7.3 | -20%* | i | i | KCNQ2 patch conf=i
CC1CCN(C(=O)CCNS(=O)(=O)c2ccccc2)CC1 | i | 0.15 | nt | nt | nt
COc1ccc(NC(=O)CSc2nnc(NC(=O)C3CC3)s2)cc1OC | i | nt | nt | nt | nt
COc1cccc(Oc2ccc(C(F)(F)F)cc2NC(=O)c2cccc(F)c2)c1 | -7.1* | -7.1 | -26%* | i | i | KCNQ2 patch conf=i
Cc1c(CCOC(=O)c2cc([N+](=O)[O-])cc([N+](=O)[O-])c2)sc[n+]1CC(=O)c1ccccc1 | i | 0.27 | nt | nt | nt
COc1ccccc1CC(=O)NC1CCCc2ccccc21 (centres undefined) | -7.1* | -7.1 | -24%* | i | i | KCNQ2 patch conf=+
Cc1cc(CN2CCOCC2)c(O)c(C2(C)CCCCC2)c1 | -7.2* | -7.2 | -19%* | i | i | KCNQ2 patch conf=i
CCCCc1nc(SCc2ccc([N+](=O)[O-])cc2)n[nH]1 | i | nt | nt | nt | nt
COc1ccc(-c2noc(-c3ccccc3-c3ccccc3)n2)cc1OC | -8.9* | -8.9 | i | i | i
O=C(O)C[C@H]1c2cc(C(F)(F)F)ccc2S(=O)(=O)N1Cc1ccccc1 | i | nt | nt | nt | nt
Cc1ccc(CSCCNS(=O)(=O)c2ccc([N+](=O)[O-])cc2)cc1 | i | nt | nt | nt | nt
O=c1c2ccccc2cnn1Cc1nnc(-c2cccs2)o1 | i | 1.4 | nt | nt | nt
CCn1cnc2cc(NCc3nc4ccccc4n3Cc3ccccc3)ccc21 | -8.5* | -8.5 | -34%* | i | i | KCNQ2 patch conf=+
COC(=O)c1ccc(C(=O)OC)c(NC(=O)COC(=O)CC2CC3CCC2C3)c1 (centres undefined) | -11* | -11 | i | i | i
CC(C)C[C@H](NC(=O)[C@H](Cc1ccccc1)n1c(=O)[nH]c2ccccc2c1=O)C(=O)N1CCC[C@@H]1C(=O)O | i | 0.2 | nt | nt | nt
O=C(N1CCN(c2ccccc2F)CC1)C12CC3CC(CC(C3)C1)C2 | -7.6* | -7.6 | -26%* | i | i | KCNQ2 patch conf=+
Cc1noc(C)c1COC(=O)CCOc1ccccc1 | i | 1.1 | nt | nt | nt
Cc1ccc2c(c1)C1CN(C)CCC1N2Sc1ccccc1[N+](=O)[O-] (centres undefined) | i | nt | nt | nt | nt
SMILES | KCNQ2 block | KCNQ2 pot | KCNQ2 inh conf | KCNQ1 spec | CHO parental ctr | others
Cc1ccc(C(=O)NC(=S)NCc2ccco2)cc1 | i | nt | nt | nt | nt
CCOC(=O)CSc1nnc(CNc2ccc(Cl)cc2)n1-c1ccccc1 | -8.9* | -8.9 | i | i | i
CC(C)(C)SCCNC(=O)COc1ccc(Cl)cc1 | i | nt | nt | nt | nt
COC(=O)c1ccc(OC(=O)CCc2cc(OC)c(OC)c(OC)c2)cc1 | i | 0.29 | nt | nt | nt
COCCn1c(SC(C(=O)Nc2cc(C)ccc2OC)c2ccccc2)nnc1-c1ccc(Cl)cc1 (centres undefined) | -9.5* | -9.5 | i | i | i
Cc1c(NC(=O)c2cccnc2Cl)c(=O)n(-c2ccccc2)n1C | i | nt | nt | nt | nt
